Assay outcomes from PubChem.
12-LOX inh: blocks human arachidonate 12S-lipoxygenase | P18054 | purified 12hLO, xylenol orange hydroperoxide absorbance | Potency, µM (titrated, usually from 108 µM), inactives show top-dose activity change, negative = inhibition, usual class: inhibitors | actives 1.1% (n = 580,000) | AID 1671190; note: % is set by controls: 0 for no effect and ±100 for the full control effect
Target sequence (P18054 whole entry, looked up): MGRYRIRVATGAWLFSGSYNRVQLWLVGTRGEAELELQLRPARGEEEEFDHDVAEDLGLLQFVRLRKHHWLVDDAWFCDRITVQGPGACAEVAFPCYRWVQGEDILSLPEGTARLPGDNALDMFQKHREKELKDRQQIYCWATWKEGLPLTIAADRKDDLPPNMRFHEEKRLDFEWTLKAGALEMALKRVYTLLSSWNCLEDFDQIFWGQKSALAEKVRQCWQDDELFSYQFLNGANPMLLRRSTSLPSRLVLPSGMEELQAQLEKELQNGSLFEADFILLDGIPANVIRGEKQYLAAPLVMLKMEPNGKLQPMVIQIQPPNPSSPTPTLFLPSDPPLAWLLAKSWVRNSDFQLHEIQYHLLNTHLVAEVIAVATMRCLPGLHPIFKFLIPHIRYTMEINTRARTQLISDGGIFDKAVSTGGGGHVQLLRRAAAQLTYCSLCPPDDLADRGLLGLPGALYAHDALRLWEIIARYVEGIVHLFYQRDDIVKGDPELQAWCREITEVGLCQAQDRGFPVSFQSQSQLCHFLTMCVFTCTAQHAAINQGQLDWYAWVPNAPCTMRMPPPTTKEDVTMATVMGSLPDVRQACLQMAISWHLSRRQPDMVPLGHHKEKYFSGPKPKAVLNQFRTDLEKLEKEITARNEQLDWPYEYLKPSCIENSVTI
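Hydroperoxide product was detected by ferrous iron/xylenol orange as the 573 to 405 nm absorbance ratio. Arachidonic acid at 40 uM (final) was turned over for 30 min at room temperature by 150 nM human 12hLO, pH 7.0 Hepes buffer, after 15 min compound preincubation.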
FUS yeast rescue: suppressors of FUS proteinopathy in yeast. S. cerevisiae FUS-expressing, growth rescue, OD600, 24 h. Potency, µM (highest dose often 76.6 µM), most hits filed as activators. actives 0.24% (n = 390,000);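 note: plate controls were DMSO vehicle for no effect and reference control for full effect; nearly all actives have a fitted effect of over 55% in size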
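Cultures pregrown in 2.5% raffinose medium are shifted to minimal medium containing 2% galactose to express toxic FUS. Compounds are tested at several concentrations. After 24hr at 30C, growth is quantified at 600 nm absorbance.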
gsp antag: antagonizes gsp, the McCune-Albright syndrome mutation. gsp-mutant cells, cAMP HTRF, 30 min. Potency, µM (highest dose often 76.9 µM), for the others: at the highest dose activity change, negative = inhibition, hits mostly inhibitors. actives 0.4% (n = 340,000). AID 624288; calls by dose curve; cell line not stated here;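 note: intracellular cAMP measured with PDE inhibitor Ro 20-1724 present during compound exposure; % is set by controls: 0 for no effect and ±100 for the full control effect; nearly all actives have a fitted effect of over 65% in size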
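Cells, 2000/well, grown 16–24 h in DMEM 10% FBS with 0.5 mg/ml G418, then compounds plus […] (300 uM addition stock), 30 min at 37C. cAMP read by HTRF (cAMP-d2 and anti-cAMP antibody-K in lysis buffer) after 30 min RT.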
Mito fusion act: inhibitors of mitochondrial division or activators of mitochondrial fusion. S. cerevisiae fusion-defective mutant growth rescue, CellTiterGlo 48 h. Potency, µM (highest dose often 46.1 µM), for inactives: at the highest dose growth rescue (activation), usual class: activators. actives 0.23% (n = 320,000); note: % of control where 0% means no effect; nearly all actives have a fitted effect of over 45% in size
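Read-out: ATP-based luminescence (CellTiterGlo, 10 min ambient) reporting growth of fusion-defective ts yeast after 48 hours at 37C on glycerol/ethanol YPEG medium in the presence of compound.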
gsp agonist: activates gsp, the McCune-Albright syndrome mutation | gsp mutant cells, cAMP HTRF, 30 min | Potency, µM (series often up to 76.9 µM), for inactives: at the highest dose activation (cAMP increase), usual class: activators | actives 0.13% (n = 340,000); active = well fitted activation curve with a large enough effect; inconclusive = small, poorly fitted or top-dose-only effect, or another doubt; inactive = no such curve, though single readings can be large or run the other way; cell line not stated here;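 note: phosphodiesterase inhibitor Ro 20-1724 added with compounds to block cAMP breakdown; nearly all actives have a fitted effect of over 60% in size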
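Cells in DMEM/10% FBS with G418 were pretreated with compounds in DMSO plus […] (300 uM stock) for 30 min at 37C. cAMP was measured by HTRF (cAMP-d2 plus anti-cAMP antibody-K) after 30 min at room temperature.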
* hit, by the source's call; i = inactive; ? = inconclusive; / = no result shown; ! = not confirmed by another sample; [ ] = remark or other dose. Only some compounds are listed: those with a hit (about 1.6% of all), similar ones and a draw of the others. Unless noted, calls come from the whole dose curve; as a rule, active = well fitted curve in the direction sought with a large enough effect; inconclusive = small, poorly fitted or top-dose-only effect, or another doubt; inactive = no such curve, though single readings can be large; an effect the other way counts as inactive or inconclusive. Potency is the fitted concentration of half-maximal effect.

SMILES | 12-LOX inh | FUS yeast rescue | gsp antag | Mito fusion act | gsp agonist
COc1ccc(OC)c(C2CC(=O)N3CN(c4ccccc4)CSC3=C2C#N)c1 (stereo not given) | ? | ? | -10.4% | 2.9% | -48.7%
CCc1cccc(C)c1NC(=O)c1cnn(-c2ccc(OC)cc2)c1C1CCN(C(=O)OC(C)(C)C)CC1 | -31.3% | 22.4µM* | / | / | /
CCCCCCCCOc1ccc(-c2ccc(CCCCCCCC)cn2)cc1F | 4.8% | / | / | / | /
COCCNc1ncnc2ccc(-c3ccccc3C)cc12 | 28.2µM* | / | / | / | /
COc1ccc(CN2C(=O)C(n3ccc4ccccc43)c3cc(OC(F)(F)F)ccc32)cc1 (stereo not given) | 39.8µM* | / | / | / | /
OCCN=c1cc(-c2ccccc2)oc2ccc(Cl)cc12 | / | i | 8.0% | 2.5% | -46.5%
Fc1cccc(Cl)c1CSc1nnc2c(Cl)cc(C(F)(F)F)cn12 | 11.4% | / | / | / | /
O=S(=O)(NC(=NC1CCCCC1)c1ccccc1F)c1ccccc1 | -0.8% | i | 12.5% | 0.631µM* | -36.2%
CC(NO)C(C)(C)NO (stereo not given) | 22.4µM*! | i | -6.2% | -4.1% | 40.1%
COc1cc2c(c(OC)c1OC)-c1c(cc3c(c1O)OCO3)C[C@@H](C)[C@@H](C)C2 | 29.6% | ? | -4.4% | 17.8µM* | 3.5%
C[C@H]1COC(=O)[C@H](NC(=O)OCC2c3ccccc3-c3ccccc32)C/C=C\C[C@H](CC(=O)N(CCO)Cc2ccccc2)C(=O)N1 | 39.8µM* | ? | -21.7% | / | /
COCCNC(=O)CSc1c2c(nc3ccc(Cl)cc13)CCCC2 | 4.9% | i | 2.1% | 17.8µM* | -44.6%
CN(C)C(=O)c1ccc(NC(=O)c2cc(-c3ccco3)nc3ccccc23)cc1 | 15.8µM*! | i | -15.6% | -3.4% | -1.0%
COc1ccc(Nc2nc(-c3ccccc3O)nc3ccccc23)cc1 | 17.0% | i | -17.5% | -28.7% | -12.1%[15.4 µM]
C[C@H]1CC[C@H]2C(=O)N3[C@H](c4ccccc4Br)[C@@H](C)CC[C@H]3C(=O)N2[C@@H]1c1ccccc1Br | / | / | / | 22.4µM* | /
Cc1ccc(NNC(=S)Nc2ccc(C(C)C)cc2)c(C)c1 | 35.5µM* | / | -20.3% | 4.5% | -5.5%
CCOCCCNC(=O)/C(C#N)=C\c1ccc(NC(C)=O)cc1 | 5.9% | / | / | / | /
O=C1C=CC(=O)N1N(c1ccccc1)c1ccccc1 | 35.5µM* | / | 18.1% | -2.7% | 4.0%
COc1ccc(C(=O)NCC(=O)N=Nc2c(O)n(Cc3ccccc3)c3ccccc23)cc1OC | -2.1% | i | 11.2µM* | 1.9% | 10.0%[15.4 µM]
CCOC(=O)c1ccc(OCC2c3cc(OC)c(OC)cc3CCN2C(=O)Cc2ccc(F)cc2)cc1 (stereo not given) | -17.4% | 12.6µM* | / | / | /
Cc1nc2c(OCc3ccccc3)cccn2c1N(C)C(=O)C1CCCCC1 | 50.1µM* | i | / | / | /
CC1=Nc2ccc(C)cc2/C1=C/c1c(N)n2c(S(=O)(=O)C(C)C)nsc2nc1=O | ? | / | 39.8µM* | 4.1% | -19.4%
CN1C(=O)C(N=Nc2ccc([N+](=O)[O-])cc2)SC1=S (stereo not given) | ? | i | 31.6µM* | / | ?
O=C(CCl)Nc1nc(-c2ccco2)c(-c2ccco2)s1 | ? | i | ? | -19.5% | -22.9%
c1ccc(N2CCN(Cc3ccc4c(c3)OCO4)CC2)nc1 | ? | i | 0.9% | / | -11.6%
SMILES | 12-LOX inh | FUS yeast rescue | gsp antag | Mito fusion act | gsp agonist
O=C1NCc2ccccc2CC12CCN(Cc1ccc([N+](=O)[O-])cc1)C2 (stereo not given) | 50.1µM* | / | / | / | /
Cc1ccc2c(n1)N(C)[C@H](CO)CCN(Cc1cn(C)c3ccccc13)C2 | -9.4%[176 µM] | / | / | / | /
COc1ccc(CN(CCCC#N)C2CC2)cc1 | -29.5% | / | / | / | /
Clc1ccc(N/N=C/c2cccc(Cl)c2Cl)cc1Cl | 1µM* | / | / | / | /
Cc1cc(C(=O)OCC(=O)N(C)Cc2ccc(F)cc2)c2ccccc2n1 | 3.4% | / | / | / | /
CCN(Cc1ccc2c(c1)OCCO2)C(=O)CSc1nc(C)nc2sc(C)c(C)c12 | 392.5% | ? | 50.1µM* | 9.4% | -74.7%
Cc1noc(C)c1C(=O)Nc1nc(-c2ccc([N+](=O)[O-])cc2)cs1 | -0.3% | / | 28.2µM* | -5.2% | -57.6%
COc1cccc(CNc2ccccc2O)c1OCc1ccccc1F | ? | 20µM* | -8.3% | -7.6% | -8.0%[15.4 µM]
CC1CCCCN1CCCNC1CCCC1 (stereo not given) | 1.3% | / | / | / | /
COc1ccccc1/C=C1\SC(=O)N(CC(=O)NCCCn2ccnc2)C1=O | 11.5% | i | 8.4% | -0.1% | -4.2%
OCCC1CN(Cc2nc(-c3ccccc3)cs2)CCN1Cc1ccc(F)cc1 (stereo not given) | 1.2% | i | 9.9% | 11.2µM* | -4.9%[15.4 µM]
O=C(NC(=S)Nc1ccc(Cl)c(C(=O)O)c1)c1cccc(COc2ccccc2)c1 | 11.2µM* | i | -24.5% | -0.5% | -62.3%
O=C(Nc1ccc(Cl)cc1)c1nc2c(o1)CCN(Cc1ccc3c(c1)CCO3)CC2 | 16.4%[176 µM] | / | / | / | /
Cc1ccc(Oc2nc3c(c(=O)n(C)c(=O)n3C)n2Cc2ccc(F)cc2)cc1C | 17.0% | / | / | / | /
Cc1ccc(NNC(N)=S)cc1Cl | 28.2µM* | i | ? | 8.8% | -19.3%
CC(C)(C)C(=O)N1CCC(C(=O)N2CCN(c3ccc(F)cc3)CC2)CC1 | 14.0% | / | / | / | /
O=C(CSc1ccc2c(c1)OCCCO2)Nc1ccccc1Oc1ccccc1 | -13.2% | / | / | / | /
CC1OC(OC2C(CO)OC(OCC3OC(OC(=O)[C@@]45CCC(C)(C)C[C@@H]4C4=CC[C@@H]6[C@@]7(C)CCC(OC8OCC(O)C(O)C8OC8OC(C)C(O)C(O)C8O)[C@@](C)(CO)C7CC[C@@]6(C)[C@]4(C)CC5)C(O)C(O)C3O)C(O)C2O)C(O)C(O)C1O (stereo not given in full) | 8.1% | i | 39.8µM* | / | /
Cc1ccsc1C(=O)N1CCC2(CC1)NC(=O)N(c1ccc(F)cc1)N2 | 2.24µM* | / | / | / | /
c1ccc(CC(CCNCc2ccco2)c2ccco2)cc1 (stereo not given) | -2.7% | / | / | / | /
Cn1c(-c2c(N)n(CCCc3ccccc3)c3nc4ccccc4nc23)nc2ccccc21 | -20.6% | 31.6µM* | -7.3% | -1.0% | ?
